Values joined by “and” are separate entries in the source; they are usually repeats but may differ in a detail not shown here. Equal entries are not always repeated. Unmarked numbers belong to inactive results. Inconclusive results are not listed. Where a call stands in place of a potency, no number is given. Active and inactive are the calls of the source. Calls come from the whole dose curve; as a rule, active = well fitted curve in the direction sought with a large enough effect; inconclusive = small, poorly fitted or top-dose-only effect, or another doubt; inactive = no such curve, though single readings can be large; an effect the other way counts as inactive or inconclusive.
Key:
[1] = system: Zika virus NS2B-NS3 protease (linked construct); assay: Primary screen NINDS Rhodamine qHTS for Zika virus inhibitors (AID 1347160); note: nearly all actives have a fitted effect of over 55% in size; note: potency is the fitted concentration of half-maximal effect
Procedure, shortened: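 Each compound, titrated, sat 15 min with 25 nM linked protease before 1.5 microM Rhodamine110 substrate went in. Fluorescence gain over the next 15 min, in pH 8.0 Tris with Tween 20, gave Hill-fitted curves.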

[2] = target: Calcium and integrin-binding protein 1 (Homo sapiens) (UniProt Q99828); assay: Primary qHTS for Identification of Calcium Integrin Binding Protein 1 (CIB1) Competitor (AID 1508620);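 note: GST tagged CIB1 binding a fluorescein labelled alphaIIb integrin peptide tracer; top concentration of the series differs between compounds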
Chain of Calcium and integrin-binding protein 1 (Homo sapiens) (Q99828 whole entry, looked up): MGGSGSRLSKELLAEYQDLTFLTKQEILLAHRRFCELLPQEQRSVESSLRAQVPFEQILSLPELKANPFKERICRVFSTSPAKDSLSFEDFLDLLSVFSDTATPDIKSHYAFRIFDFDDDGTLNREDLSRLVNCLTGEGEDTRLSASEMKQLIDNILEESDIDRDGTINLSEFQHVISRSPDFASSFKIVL
Procedure, shortened: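 Fluorescence polarization competition: CIB1-GST (1 uM final) preincubated with compound 15 min at room temperature, then FITC-labeled alphaIIb peptide (100 nM final) added for another 15 min. Polarization read at Ex 480/Em 540.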

[3] = target: Glutathione peroxidase 1 (Homo sapiens) (UniProt P07203); assay: Primary qHTS Assay for Inhibitors of Recombinant Selenoprotein Glutathione Peroxidase 1 (GPX1) (AID 1845191); note: nearly all actives have a fitted effect of over 65% in size
Chain of Glutathione peroxidase 1 (Homo sapiens) (P07203 whole entry, looked up): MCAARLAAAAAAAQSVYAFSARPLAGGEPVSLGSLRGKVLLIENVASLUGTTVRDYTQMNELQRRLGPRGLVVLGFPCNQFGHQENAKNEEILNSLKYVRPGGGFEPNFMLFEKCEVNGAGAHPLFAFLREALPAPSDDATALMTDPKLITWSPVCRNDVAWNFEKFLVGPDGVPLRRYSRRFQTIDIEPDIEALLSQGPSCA
Procedure, shortened: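 GPX1 10 nM, GR 100 nM, GSH 1 mM, NADPH 0.5 mM, CHP 0.5 mM (final). 30-min cpd preincubation, RT. Ex340/Em450 read t=0, t=15 min.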

[4] = target: Luciferin 4-monooxygenase (Photinus pyralis) (UniProt P08659); assay: Primary firefly luciferase (FLuc) qHTS assay for identification of artifact compounds. (AID 1845220); note: nearly all actives have a fitted effect of over 60% in size
Procedure, shortened: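 qHTS, 15 min compound preincubation with substrate (10 uM luciferin, 10 uM ATP) at RT, then 10 nM FLuc; 5 min; luminescence; % inhibition vs no-enzyme/DMSO controls, 4-parameter Hill fit.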

[5] = Primary fluorescence-based thiol-reactive (MSTI) qHTS assay for identification of artifact compounds. (AID 1845221);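 note: thiol-reactive compounds lower the probe fluorescence signal; nearly all actives have a fitted effect of over 65% in size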
Procedure, shortened: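 First, 4 uM MSTI in 2% DMSO/PBS pH 7.4 was dispensed; next, compounds were added; then plates sat 1 h at room temperature without light. Finally, emission at 598 nm was recorded.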

[6] = Primary redox qHTS assay for identification of artifact compounds. (AID 1845223)
Procedure, shortened: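 Redox-cycling detection via DTT (250 uM final) oxidation coupled to Amplex Red (25 uM)/HRP (250 mU/mL) in HBSS. 15 min preincubation plus 30 min after DTT, room temperature. Ex/Em 525/598 nm; 4-parameter Hill fit against DMSO and 10 uM DA3003.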

C33A = assay: Primary qHTS to identify gynecologic anti-cancer compounds using libraries of approved drugs and bioactive compounds (AID 1345084); conditions: Gynecologic cancer cell panel viability, ATPlite luminescence, 48 h; series mostly up to 57.5 µM; note: nearly all actives have a fitted effect of over 55% in size
Procedure, shortened: (§1)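 48 h compound exposure at 37 C, 5% CO2; five-point qHTS. ATPlite luminescence readout of cell ATP.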

CASKI = assay: as above; conditions: Gynecologic cancer cell panel viability, ATPlite luminescence, 48 h; series mostly up to 57.5 µM
Procedure, shortened: as §1

Es-2 = assay: as above; conditions: Gynecologic cancer cell panel viability, ATPlite luminescence, 48 h; series mostly up to 57.5 µM
Procedure, shortened: as §1

HeLa = assay: as above; conditions: Gynecologic cancer cell panel viability, ATPlite luminescence, 48 h; series mostly up to 57.5 µM
Procedure, shortened: as §1

Hek293T = assay: as above; conditions: Gynecologic cancer cell panel viability, ATPlite luminescence, 48 h, control line for the selectivity index; series mostly up to 57.5 µM
Procedure, shortened: as §1

JEG-3 = assay: as above; conditions: Gynecologic cancer cell panel viability, ATPlite luminescence, 48 h; series mostly up to 57.5 µM
Procedure, shortened: as §1

OV90 = assay: as above; conditions: Gynecologic cancer cell panel viability, ATPlite luminescence, 48 h; series mostly up to 57.5 µM
Procedure, shortened: as §1

PA-1 = assay: as above; conditions: Gynecologic cancer cell panel viability, ATPlite luminescence, 48 h; series mostly up to 57.5 µM
Procedure, shortened: as §1

Tov-21-G = assay: as above; conditions: Gynecologic cancer cell panel viability, ATPlite luminescence, 48 h; series mostly up to 57.5 µM
Procedure, shortened: as §1

Tov112D = assay: as above; conditions: Gynecologic cancer cell panel viability, ATPlite luminescence, 48 h; series mostly up to 57.5 µM
Procedure, shortened: as §1

[7] = Primary qHTS for inhibitors of nuclear receptor binding SET domain protein 2 (NSD2) in an isogenic RCH-ACV NSD2 p.E1099K mutant (9B) (AID 1645876); note: nearly all actives have a fitted effect of over 70% in size; note: potency is the fitted concentration of half-maximal effect
[8] = Primary qHTS for inhibitors of nuclear receptor binding SET domain protein 2 (NSD2) in an RCH-ACV wild type WT cells (2C) (AID 1645877); note: potency is the fitted concentration of half-maximal effect; nearly all actives have a fitted effect of over 70% in size
[9] = target: Phospholipid hydroperoxide glutathione peroxidase GPX4 (Homo sapiens) (UniProt P36969); assay: Primary qHTS Assay for Inhibitors of Recombinant Selenoprotein Glutathione Peroxidase 4 (GPX4) (AID 1845192); conditions: outcome: dose series up to 50 µM unless noted; note: nearly all actives have a fitted effect of over 65% in size; note: potency is the fitted concentration of half-maximal effect
Chain of Phospholipid hydroperoxide glutathione peroxidase GPX4 (Homo sapiens) (P36969 whole entry, looked up): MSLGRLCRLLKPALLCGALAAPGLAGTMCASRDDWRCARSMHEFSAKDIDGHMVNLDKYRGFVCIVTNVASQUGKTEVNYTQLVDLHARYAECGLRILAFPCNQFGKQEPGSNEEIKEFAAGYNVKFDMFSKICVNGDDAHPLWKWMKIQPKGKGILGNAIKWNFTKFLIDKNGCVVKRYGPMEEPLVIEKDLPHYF
Procedure, shortened: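 qHTS, GR-coupled: GPX4 200 nM + cpd 30 min RT → GSH 1 mM, NADPH 0.5 mM, GR 100 nM → CHP 0.5 mM start; fluor 340/450 at t0 and t15 min; no-enzyme wells as control.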

[10] = system: Nanoluciferase (engineered Oplophorus gracilirostris luciferase); assay: Primary Nanoluciferase (NLuc) qHTS assay for identification of artifact compounds. (AID 1845222)
Procedure, shortened: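 Luminescence read-out of secreted NLuc in S16 cell conditioned medium (1:55); compounds tested with 15 min RT preincubation, then Nano-Glo substrate 1:100, 5 min. % inhibition vs no-enzyme and DMSO controls, 4-parameter Hill fit.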

Structure (SMILES) | Potency [1] | outcome [2] | Potency [3] | Potency [4] | Potency [5] | Potency [6] | Potency (C33A) | Potency (CASKI) | Potency (Es-2) | Potency (HeLa) | Potency (Hek293T) | Potency (JEG-3) | Potency (OV90) | Potency (PA-1) | Potency (Tov-21-G) | Potency (Tov112D) | Potency [7] | Potency [8] | Potency [9] | Potency [10]
COc1cc2ncnc(Oc3cccc(NC(=O)Nc4cc(C(C)(C)C(F)(F)F)on4)c3)c2cc1OC | inactive | inactive | inactive | inactive | inactive | inactive | inactive | inactive | inactive | inactive | inactive | inactive | inactive | inactive | inactive | inactive | – | – | – | –
CNC(=O)c1cccc2cc(Oc3ccnc4cc(OCC5(N)CC5)c(OC)cc34)ccc12 | inactive | inactive | inactive | inactive | inactive | – | inactive | inactive | inactive | inactive | inactive | inactive | – | – | inactive | inactive | 14.8 µM (active) and 20.6 µM (active) | 10.5 µM (active) and 23.1 µM (active) | inactive | inactive
COc1cc2ncnc(Nc3ccc(Oc4ccccc4)cc3)c2cc1OC | inactive | – | – | inactive | inactive | inactive | inactive | – | – | – | – | inactive | inactive | – | – | – | 4.59 µM (active) | – | – | inactive
CNc1ccc([N+](=O)[O-])cc1-n1cnc(-c2ccc(C(F)(F)F)cc2)c1 | inactive | inactive | inactive | inactive | inactive | inactive | inactive | inactive | inactive | inactive | inactive | inactive | inactive | inactive | inactive | inactive | – | – | – | inactive
COc1ccc2c(c1)C[C@H](C(=O)Nc1ccc(-c3cn[nH]c3)cc1OCCN(C)C)CO2 | – | inactive | inactive | – | inactive | – | inactive | inactive | inactive | – | inactive | inactive | inactive | inactive | inactive | inactive | 0.291 µM (active) | 0.164 µM (active) | inactive | inactive
C[C@@H]1COCCN1c1cc(C2(S(C)(=N)=O)CC2)nc(-c2ccnc3[nH]ccc23)n1 (stereo partly specified) | – | inactive | – | – | – | – | – | – | – | – | – | – | – | – | – | – | 662 nM (active) and 3.66 µM (active) | 662 nM (active) and 2.31 µM (active) | 20.2 µM (active) | –
Cn1cc(-c2cnc3ccc4ccc(CS(=O)(=O)NCc5ccccn5)cc4c(=O)c3c2)cn1 | inactive | – | inactive | – | inactive | inactive | inactive | inactive | inactive | inactive | inactive | inactive | inactive | inactive | inactive | – | 20.9 µM (active) | 23 µM (active) | inactive | inactive
COc1cc([C@@H](CC(=O)O)c2ccc(C)c(CN3C[C@@H](C)Oc4ccccc4S3(=O)=O)c2)cc2nnn(C)c12 | – | inactive | inactive | – | – | – | – | – | – | – | – | – | – | – | – | – | inactive | – | – | –
COc1ccc(C(=O)N(CCC(C)C)Cc2nc(C)c(C)n2Cc2ccccc2C)c(OC)c1 | inactive | inactive | inactive | – | – | inactive | inactive | inactive | inactive | inactive | inactive | inactive | inactive | inactive | inactive | inactive | 11.5 µM (active) | 11.5 µM (active) | inactive | –
CC1(C)CC23[C@@H]4CC(=O)[C@@H]2COC(=O)[C@@H]3CC[C@H]41 | inactive | inactive | inactive | – | inactive | inactive | inactive | inactive | inactive | inactive | – | inactive | inactive | inactive | – | inactive | 12.9 µM (active) | 7.28 µM (active) | inactive | –
O=S(=O)(c1cccc2ccccc12)n1ccc2ccc(N3CCN4CCCC4C3)cc21 (stereo unspecified) | inactive | inactive | inactive | inactive | – | – | inactive | inactive | inactive | inactive | inactive | inactive | inactive | – | inactive | inactive | 14.5 µM (active) | 14.5 µM (active) | inactive | inactive
COc1cc(O)ccc1OCCNCC(O)COc1cccc2[nH]c3ccccc3c12 (stereo unspecified) | inactive | inactive | inactive | inactive | – | inactive | inactive | inactive | inactive | inactive | inactive | inactive | inactive | inactive | inactive | inactive | 20.5 µM (active) | 20.5 µM (active) | – | –
N#CCC(C1CCCC1)n1cc(-c2ncnc3[nH]ccc23)cn1 (stereo unspecified) | inactive | inactive | – | – | inactive | inactive | inactive | inactive | inactive | inactive | inactive | inactive | inactive | inactive | inactive | inactive | 12.9 µM (active) | 20.5 µM (active) | – | inactive
CC(C)CCC[C@@H](C)[C@H]1CC[C@H]2[C@@H]3CC=C4C[C@@H](OC(=O)NCCN(C)C)CC[C@]4(C)[C@H]3CC[C@]12C | inactive | inactive | – | inactive | inactive | – | inactive | – | inactive | inactive | inactive | inactive | inactive | inactive | inactive | inactive | – | – | inactive | inactive
CC1CCN(C(c2ccc(F)cc2)c2ccc(C(C)C(=O)O)cc2-c2ccc(C(F)(F)F)cc2)CC1 (stereo unspecified) | 3.16 µM (active) | inactive | inactive | inactive | inactive | inactive | inactive | inactive | inactive | – | – | inactive | inactive | inactive | inactive | inactive | 14.5 µM (active) | 11.5 µM (active) | inactive | inactive

Reference: PubChem BioAssay (NCATS)
